According to PubChem BioAssay AID1645838 (ICCB-Longwood Screening Facility, Harvard Medical School, 2021):
Several values for one entry are separate records, joined by “and”; a condition that tells them apart may be missing. Identical values can stand only once. The campaign covered roughly 2,000 compounds. About 100 (5%) were called active. Rule as the data show it: active = z-score above about 2; inactive = the rest. The sample as a whole holds a higher share of actives than the screen did.

Assay: supercomplex reporter luminescence per Hoechst cell count – Hoechst nuclei count (AID 1645838);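 also: control cybrid cells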;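 as to z-score: higher means more mitochondrial supercomplex formation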
Conditions: Cells, luminescence/Hoechst cell count ratio; for z-score: stronger effect = higher value; for cell count: measured here: cell number, Hoechst nuclei count
[1] = library stock concentration (final well concentration not given) 80 uM
[2] = library stock concentration (final well concentration not given) 400 uM
[3] = library stock concentration (final well concentration not given) 2 mM
[4] = library stock concentration (final well concentration not given) 10 mM
[5] = library stock concentration (final well concentration not given) 46 uM
[6] = library stock concentration (final well concentration not given) 278 uM
[7] = library stock concentration (final well concentration not given) 1.67 mM

## CCCCC/C=C\C/C=C\C/C=C\C/C=C\CCCC(=O)NC(CO)CO
  z-score: 4 (active)
  cell count: 4470

## CCCCC/C=C\C/C=C\C/C=C\C/C=C\CCCC(=O)N[C@@H](C)CO
  z-score: 0.0527 (inactive)
  cell count: 5800

## CCCCC/C=C\C/C=C\C/C=C\C/C=C\CCCC(=O)N[C@H](C)CO
  z-score: -0.466 (inactive)
  cell count: 6100

## CNCCCCCCN(C)N(O)N=O
  z-score: 0.0102 (inactive)
  cell count: 6050

## CCCCCCC(=O)O[C@H]1CC[C@H]2[C@@H]3C=CC4=CC(=O)CC[C@]4(C)[C@H]3CC[C@]12C
  z-score: -0.283 (inactive)
  cell count: 5360

## COC1C(OC(=O)NC(=O)CCl)CC[C@]2(CO2)[C@@H]1[C@@]1(C)OC1CC=C(C)C (stereo not given in full)
[1]
  z-score: -0.0262 (inactive)
  cell count: 3980
[2]
  z-score: 0.199 (inactive)
  cell count: 3760
[3]
  z-score: 1.06 (inactive)
  cell count: 3110
[4]
  z-score: 2.72 (active)
  cell count: 1800

## c1cc2cc(N3CCNCC3)ccc2cn1
  z-score: 0.406 (inactive)
  cell count: 4610

## CCCCC/C=C\C/C=C\C/C=C\C/C=C\CCCC(=O)NCCc1ccc(O)c(O)c1
  z-score: 0.0355 (inactive)
  cell count: 5380

## CS(=O)CCCCN=C=S (stereo not given)
Library stock 10 mM
  outcome: inactive; censored for cell count
[1]
  z-score: -0.41 (inactive)
  cell count: 6580
[2]
  z-score: -0.338 (inactive)
  cell count: 6460
[3]
  z-score: 0.15 (inactive)
  cell count: 5610

## CCCCC/C=C\C/C=C\CCCCCCCC(=O)NCCO
  outcome: inactive; censored for cell count

## CCCCCCCC/C=C\CCCCCCCC(=O)N[C@H](C)CO
  z-score: 0.127 (inactive)
  cell count: 5170

## CCCCCCC(=O)CCCCCC/C=C/C[C@@H](O)[C@H](O)[C@@](N)(CO)C(=O)O
  z-score: 5.47 (active)
  cell count: 4740

## CCCCC/C=C\C/C=C\C/C=C\C/C=C\CCCC(=O)Nc1ccc([N+](=O)[O-])cc1
  z-score: -0.128 (inactive)
  cell count: 5210

## CCCCC/C=C\C/C=C\C/C=C\C/C=C\CCCC(=O)NCCc1c[nH]c2ccc(O)cc12
  z-score: 1.36 (inactive)
  cell count: 5300

## O=NN(O)N1CCC[C@H]1C(=O)O
  z-score: -0.00248 (inactive)
  cell count: 5130

## CN=C(NS(=O)(=O)c1ccc(Cl)cc1)N1C[C@@H](c2ccccc2)C(c2ccc(Cl)cc2)=N1
  z-score: -0.26 (inactive)
  cell count: 5290

## Cc1sc2c(c1C)C(c1ccc(Cl)cc1)=NC(CC(N)=O)c1nnc(C)n1-2 (stereo not given)
[5]
  z-score: 0.632 (inactive)
  cell count: 5970
[6]
  z-score: 2.69 (active)
  cell count: 4460
[7]
  z-score: 7.71 (active)
  cell count: 2880
[4]
  z-score: 10.6 (active)
  cell count: 2360

## Cc1sc2c(c1C)C(c1ccc(Cl)cc1)=NC(CC(=O)Nc1ccc(O)cc1)c1nnc(C)n1-2 (stereo not given)
[1]
  z-score: 1.4 (inactive)
  cell count: 5230
[2]
  z-score: 3.81 (active)
  cell count: 4010
[3]
  z-score: 7.81 (active)
  cell count: 2830
[4]
  z-score: 8.99 (active)
  cell count: 2330

## Cc1sc2c(c1C)C(c1ccc(Cl)cc1)=NC(CC(=O)OC(C)(C)C)c1nnc(C)n1-2 (stereo not given)
[1]
  z-score: 1.22 (inactive)
  cell count: 5120
[2]
  z-score: 2.15 (active)
  cell count: 4600
[3]
  z-score: 4.36 (active)
  cell count: 3540
[4]
  z-score: 5.69 (active)
  cell count: 2860

## C[N@@+]1(CC2CC2)CC[C@]23c4c5ccc(O)c4OC2C(=O)CC[C@@]3(O)C1C5 (stereo not given in full)
[1]
  z-score: 0.853 (inactive)
  cell count: 4560
[2]
  z-score: 0.439 (inactive)
  cell count: 4560
[3]
  z-score: 1.12 (inactive)
  cell count: 3990
[4]
  z-score: 0.0218 (inactive)
  cell count: 4440

## CN=C(NS(=O)(=O)c1ccc(Cl)cc1)N1CC(c2ccccc2)C(c2ccc(Cl)cc2)=N1 (stereo not given)
  z-score: 0.263 (inactive)
  cell count: 4560

## CCCC(=O)N[C@H]1CCOC1=O
  z-score: -0.00429 (inactive)
  cell count: 5280

## O=C1C(=O)c2cccc3cccc1c23
Library stock 10 mM
  outcome: inactive; censored for cell count
[1]
  z-score: -0.293 (inactive)
  cell count: 5390
[2]
  z-score: -0.13 (inactive)
  cell count: 5120
[3]
  z-score: 0.0237 (inactive)
  cell count: 4940

## CCCCC/C=C\C/C=C\C/C=C\C/C=C\CCCC(=O)OCCN
  z-score: -1.23 (inactive)
  cell count: 5760

## COc1nc(C)nc(NC(=O)NS(=O)(=O)c2ccccc2Cl)n1
[5]
  z-score: 0.223 (inactive)
  cell count: 6660
[6]
  z-score: 0.421 (inactive)
  cell count: 6640
[7]
  z-score: 0.438 (inactive)
  cell count: 6690
[4]
  z-score: 0.591 (inactive)
  cell count: 6980

## NC(=NCCCC(N)C(=O)O)N[N+](=O)[O-] (stereo not given)
[5]
  z-score: -0.276 (inactive)
  cell count: 5020
[6]
  z-score: -0.202 (inactive)
  cell count: 4960
[7]
  z-score: -0.093 (inactive)
  cell count: 5010
[4]
  z-score: -0.00821 (inactive)
  cell count: 4490

## O=C(NC(COc1ccc2[nH]c(=O)[nH]c2c1)c1ccccc1)c1cccn(Cc2ccc(F)c(F)c2)c1=O (stereo not given)
[1]
  z-score: -0.974 (inactive) and -0.18 (inactive)
  cell count: 5360 and 6280
[2]
  z-score: -0.76 (inactive) and -0.318 (inactive)
  cell count: 4530 and 6370
[3]
  z-score: -0.629 (inactive) and -0.22 (inactive)
  cell count: 5030 and 6190
[4]
  z-score: -0.746 (inactive) and -0.664 (inactive)
  cell count: 4470 and 5840

## CCCN(CCCN)N(O)N=O
  z-score: 0.0434 (inactive)
  cell count: 5220

## COc1ccc2cc(C(C#N)OC(=O)OCC3OC3c3ccccc3)ccc2c1 (stereo not given)
  z-score: -0.334 (inactive)
  cell count: 4870

## CCCCCCCCCCCCCCCCOC[C@@H](O)COP(=O)([O-])OCC[N+](C)(C)C
  z-score: -1.65 (inactive)
  cell count: 5770

## CCCC[C@@H](C)C(OC(=O)C[C@@H](CC(=O)O)C(=O)O)C(C[C@@H](C)C[C@H](O)CCCC[C@@H](O)C[C@H](O)[C@H](C)N)OC(=O)C[C@@H](CC(=O)O)C(=O)O (stereo not given in full)
  z-score: -0.0113 (inactive)
  cell count: 5860

## NCCc1c(Cl)cccc1Cl
[1]
  z-score: 0.124 (inactive)
  cell count: 5290
[2]
  z-score: 0.256 (inactive)
  cell count: 5420
[3]
  z-score: 0.163 (inactive)
  cell count: 5540
[4]
  z-score: -0.533 (inactive)
  cell count: 5250

## CCCCCCCCCCCCCCCC(=O)OC[C@H](COP(=O)([O-])OCC[N+](C)(C)C)OC(=O)CCCC=O
  z-score: 0.248 (inactive)
  cell count: 4750

## Cc1nc(-c2ccc(-c3ccc(C(=O)N4CCc5cc6c(cc54)C4(CCN(C)CC4)CO6)cc3)c(C)c2)no1
[1]
  z-score: -0.255 (inactive)
  cell count: 5300
[2]
  z-score: 0.0819 (inactive)
  cell count: 5160
[3]
  z-score: -0.0801 (inactive)
  cell count: 5100
[4]
  z-score: 3.86 (active)
  cell count: 1770

## CC1CNCCc2ccc(Cl)cc21 (stereo not given)
[1]
  z-score: -0.315 (inactive)
  cell count: 6030
[2]
  z-score: -0.24 (inactive)
  cell count: 5570
[3]
  z-score: -0.135 (inactive)
  cell count: 5830
[4]
  z-score: -0.0867 (inactive)
  cell count: 5720
